An excerpt weighted towards active compounds, which were near 3.2% of everything screened.
PK Bst = modulators of Bacillus stearothermophilus pyruvate kinase; 51,000 tested, 1.2% active; purified pyruvate kinase, luminescence ATP production; ribose 5-phosphate activator present at AC10; Potency, µM; AID 361; in the data active = potency below about 11 µM; inconclusive = mostly about 12 µM to 25 µM;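 the screen sought inhibitors and activators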;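 note: scaled between full activation by ribose 5 phosphate and full inhibition by luteolin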
GBA activity = modulators of human glucocerebrosidase | 48,000 tested, 1.1% active | Potency, µM | purified enzyme, resorufin glucoside fluorescence (screen aimed at inhibitors), 20 min | AID 360 | P04062; in the data active = potency below about 15 µM; inconclusive = mostly about 16 µM to 33 µM;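 note: the screen sought inhibitors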
Target sequence (P04062 whole entry, looked up): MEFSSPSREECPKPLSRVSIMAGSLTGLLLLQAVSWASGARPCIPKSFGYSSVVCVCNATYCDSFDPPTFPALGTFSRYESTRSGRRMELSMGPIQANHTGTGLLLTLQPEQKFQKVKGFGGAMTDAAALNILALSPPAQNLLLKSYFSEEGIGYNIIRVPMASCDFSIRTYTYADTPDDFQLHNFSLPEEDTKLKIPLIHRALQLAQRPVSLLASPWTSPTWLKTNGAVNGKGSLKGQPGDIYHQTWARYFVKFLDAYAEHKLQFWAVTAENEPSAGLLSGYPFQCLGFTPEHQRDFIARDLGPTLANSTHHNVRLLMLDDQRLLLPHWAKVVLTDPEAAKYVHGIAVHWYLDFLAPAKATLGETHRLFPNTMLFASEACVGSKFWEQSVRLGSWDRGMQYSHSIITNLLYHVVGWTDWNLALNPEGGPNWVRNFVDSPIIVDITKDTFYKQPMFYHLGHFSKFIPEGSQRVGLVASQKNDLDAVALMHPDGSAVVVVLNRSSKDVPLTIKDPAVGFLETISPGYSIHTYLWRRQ
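Wild-type enzyme at 0.2 nM final in 50mM citric acid/KH2PO4, 10mM sodium taurocholate, 0.01% tween-20, pH 5.9, with resorufin beta-D-glucopyranoside at 30 uM final. Compounds titrated, 20 min at RT, red fluorescence read; AC50 from titration.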
FLuc inh = inhibitors of firefly luciferase; Potency, µM (top dose mostly 57.1 µM), without a hit: at the highest dose activity change, negative = inhibition, most hits filed as inhibitors; P08659; purified firefly luciferase, luminescence, 8 min; AID 411; 72,000 tested, 2.2% active; active = well fitted inhibition curve with a large enough effect; inconclusive = small, poorly fitted or top-dose-only effect; note: % is set by controls: 0 for no effect and ±100 for the full control effect; nearly all actives have a fitted effect of over 40% in size
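Substrate buffer containing 10 uM ATP (pH 7.2 imidazole, Mg2+, KCl, detergent, BSA) is dispensed, compound pinned in, then luciferase/luciferin detector mix added. After 8 min at ambient temperature, light output is measured.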
An asterisk follows results filed as active; i = inactive; ? = inconclusive; . = no result given; ! = not active in a repeat; [ ] = another dose, or the depositor's remark. Potency is the fitted concentration of half-maximal effect.

SMILES	PK Bst	GBA activity	FLuc inh
COc1ccc(NC(=O)Nc2cccc(C(=O)N3CCOCC3)c2)cc1OC	>25.6	.	-8.1%[25.5 µM]
COc1ccc(-c2nnn(CC(=O)c3ccccc3)n2)cc1OC	>57	>76.9	-1.6%
O=C(Nc1cccc(-c2cn3cccnc3n2)c1)c1ccc(Br)o1	>57	6.63*	-3.8%
CCn1c(C)nc2cc(-c3nc4n(n3)Cc3ccccc3-4)ccc21	0.0948*	.	0.0501µM*
C=CCNc1ncnc2c1cnn2-c1ccc(Cl)cc1	.	.	2.51µM*
FC(F)(F)c1cc(-c2ccco2)nc(-n2cnc3ccccc32)n1	>57	11.8*	1.8%
COC(=O)c1c(-c2ccc(F)cc2)csc1NC(=O)c1ccco1	.	.	12.6µM*
CN(C)c1ccc(/C=N/n2ncc3ccccc32)cc1	1.88*	?	3.98µM*
c1ccc(CSc2nnnn2-c2cccc3ccccc23)nc1	7.36*	>76.9	2.6%
O=C(NCCO)c1ccc2[nH]c3c(c2c1)CCCC3	.	.	15.8µM*
O=C(Nc1ccc(Cl)cn1)c1cc2ccccc2o1	?	i	7.94µM*
CN1CCN(c2ncnc3ccc(-c4cccc(C#N)c4)cc23)CC1	.	.	-1.6%[2.29 µM]
COCCn1c(C)cc(C(=O)COC(=O)C23CC4CC(CC(O)(C4)C2)C3)c1C	i	>76.9	12.6µM*
CCOC(=O)c1cccc(NC(=O)CSc2nnc(COc3ccccc3)n2CC)c1	>57	>76.9	1.1%
COc1ccc(CNC(=O)Nc2ccc(OC)cc2)cc1	>57	>76.9	0.4%
CC(=Nc1cccc(O)c1)c1sc2ccccc2c1O	8.21*	.	7.94µM*
O=C(O)Cn1c(=O)oc2cc(S(=O)(=O)NC3CCCCC3)ccc21	.	.	-0.9%
CCOc1ccc(C(=O)Nc2cc(C)on2)cc1OCC	i	>76.9	0.5%
O=S(=O)(Nc1ccc(-c2cn3ccsc3n2)cc1)c1ccc2c(c1)OCCO2	>57	14.9*	-8.2%
CCOC(=O)N1CCN(C(=O)CSc2nnc(-c3ccc(C(C)(C)C)cc3)o2)CC1	.	.	1.26µM*
COc1ccc(NC(=O)c2sc(SC)nc2N)cc1	.	>76.9	-29.7%
COCC(=O)N1CCC[C@@]2(CCN(C(c3ccccc3)c3ccccc3)C2)C1	.	.	-2.9%[11.4 µM]
CCCN(CCc1ccccc1)[C@H]1CCc2c(O)cccc2C1	.	.	2.7%
COCCN(CCOC)S(=O)(=O)c1ccc(C(=O)Nc2nc(C)c(C(C)=O)s2)cc1	>57	>76.9	-1.9%
O=C(CN(CCN1CCOCC1)C(=O)Cn1nnc(-c2ccc(F)cc2)n1)NC1CCCCC1	>57	.	1.3%
SMILES	PK Bst	GBA activity	FLuc inh
O=C(O)c1cccc(-n2nnnc2SCc2ccccn2)c1	>57	>76.9	0.4%
Nc1nc(CN2CCN(c3ccccc3F)CC2)nc(Nc2ccccc2)n1	>57	2.32*	1.1%
O=C(O)c1cccc(SSc2cccc(C(=O)O)c2)c1	.	.	2.2%[11.4 µM]
Clc1ccccc1-c1nnc2sc(-c3ccccn3)nn12	>57	>76.9	-1.9%
O=C(O)c1ccc2c3c(cccc13)C(=O)N(c1ccccc1O)C2=O	.	.	-8.9%
CC(C)(C)C(=O)Nc1ccc(-c2cn3ccsc3n2)cc1	1.57*	i	1µM*
COc1ccccc1Nc1ncnc2c1cnn2-c1cccc(C)c1	.	.	-10.3%[25.5 µM]
CC(=O)O[C@H]1CC[C@]2(C)C(=CC[C@H]3[C@H]4C[C@H]5O[C@]6(CC[C@H](C)CN6)[C@H](C)[C@@H]5[C@]4(C)CC[C@@H]32)C1	.	.	0.5%[11.4 µM]
COc1cccc(C(=O)Nc2ccc3nc(N4CCOCC4)cc(C)c3c2)c1	.	.	-5.9%
C/C(CCN1CCc2nc(-c3ccccc3)c(-c3ccccc3)cc2C1)=N\OC[C@@H](O)[C@@H]1O[C@@H]2OC(C)(C)O[C@@H]2[C@H]1O	.	.	0.7%[11.4 µM]
CCn1c(=N)n(CCO)c2ccccc21	>57	>76.9	3.7%
COc1ncc2nc(-c3cccs3)c(=O)n(C)c2n1	.	.	-3.0%[11.4 µM]
N=c1c2c(-c3ccccc3)c(-c3ccccc3)oc2ncn1CCN1CCOCC1	>57	>76.9	5.6%
CCOC(=O)CC(=O)CSc1nc2ccc(C)cc2cc1C#N	?	12.7*	-26.8%
O=C(NCC1CCCO1)c1cccs1 (stereo not given)	.	.	0.0%
CCc1ccccc1Nc1nc(N)nc(COC(=O)c2cccn2C)n1	>57	>76.9	0.2%
N#Cc1cccc(NC(=O)N2CC3(CCN(C(=O)c4cnccn4)CC3)C2)c1	.	.	-0.2%[11.4 µM]
O=C(N/N=C1/C[C@@H](O)[C@@H](O)[C@@H]2[C@H]3C(=O)N(c4ccc(F)cc4F)C(=O)[C@@H]3CC[C@@H]12)OCc1ccccc1	.	.	3.1%[11.4 µM]
O=S(=O)(Nc1ccc2c(c1)OCCO2)c1cccs1	4.21*	>76.9	-25.0%
N#Cc1ccc(CN2CCC3(CCNCC3)CC2)cc1	.	.	-5.2%[11.4 µM]
O=C(Oc1cccnc1)c1ccco1	>25.6	.	0.2%[25.5 µM]
Cc1cc2c(nc1C)CCCCN2C[C@H](O)CN1CCCc2nc(-c3ccc(Br)cc3)ccc21	.	.	-7.0%[11.4 µM]
O=C(NC1CCCCCCC1)c1ccc2c(c1)OCO2	.	>76.9	15.8µM*
Cc1nc2cc(NC(=O)N3c4ccccc4CC3C)ccc2o1 (stereo not given)	?	>76.9	12.6µM*
CCN1CCC[C@H]1CNC(=O)c1c(O)c(Cl)cc(Cl)c1OC	.	.	12.6µM*
SMILES	PK Bst	GBA activity	FLuc inh
O=C(NCCC(=O)N1CCN(c2ncccn2)CC1)c1ccccc1	>57	>76.9	2.6%
COc1nc(Nc2nc3ccccc3c(=O)[nH]2)nc2ccc(C)cc12	.	.	1.7%
c1ccc(CNc2nc(-c3ccc4c(c3)OCO4)nc3ccccc23)cc1	.	.	3.0%[2.29 µM]
COc1ccccc1CN1CC[C@@]2(CCCN(S(C)(=O)=O)C2)C1	.	.	0.3%[11.4 µM]
COc1ccc(-n2c(=O)c(-c3ccc(Cl)cc3)nc3cncnc32)cc1	.	.	-0.4%[11.4 µM]
COc1ccc(COC(=O)N/N=C2/C[C@@H](O)[C@@H](O)[C@@H]3[C@@H]4C(=O)N(Cc5ccc6c(c5)OCO6)C(=O)[C@H]4CC[C@@H]23)cc1	.	.	1.4%[11.4 µM]
CCCNC(=O)OC[C@H]1O[C@@H](CCO/N=C2/[C@H]3O[C@@H]3[C@@H](O)[C@H]3[C@H]2CCn2c(=O)n(-c4ccccc4)c(=O)n23)C=C[C@@H]1Oc1ccc(OC)cc1	.	.	2.2%[11.4 µM]
O=c1c(-c2ccc(Cl)cc2)nc2cnc(N3CCNCC3)nc2n1CCc1ccccc1	.	.	-1.3%[11.4 µM]
Cc1ccc2cc(C#N)c(NCc3ccco3)nc2c1	>57	11.5*	-1.0%
COC(=O)c1ccc(NC(=O)Cc2ccccc2)cc1	.	>76.9	?
Cc1ccc(-c2noc(CCC(=O)NCCN3CCOCC3)n2)cc1	>57	?	-0.8%
CC(=O)N1CCC2(CC1)CCN(C(=O)Nc1cccc(F)c1)CC2	.	.	-0.9%[11.4 µM]
CCCN1C(=O)/C(=C2\SC(N3CCCCC3)=NC2=O)c2ccccc21	?	.	15.8µM*
c1ccc(-c2noc(-c3cccc4ccccc34)n2)cc1	i	.	15.8µM*
NCCCCNS(=O)(=O)c1ccc2c(Cl)cccc2c1	.	.	3.6%
CCOC(=O)CSc1nc(N)c(C(=O)Nc2ccc(N(C)C)cc2)s1	i	.	12.6µM*
O=c1[nH]c(N2CCc3ccccc3C2)nc2c1CCC2	>57	>76.9	-0.5%
COc1ccc(CNc2ccnc(-c3ccccc3C(F)(F)F)n2)c(OC)c1	.	.	0.5%[2.29 µM]
O=C(CCNc1ccc(F)c(Cl)c1)c1ccco1	.	.	-1.4%
c1ccc(Cc2ccc(OCCn3cncn3)cc2)cc1	>57	>76.9	-1.0%
O=C(CSc1nnnn1Cc1ccccc1)Nc1ccc2c(c1)OCCO2	>57	>76.9	-3.6%
COCCNC(=O)c1ccc(NS(=O)(=O)c2cc(C)ccc2C)cc1	i	7.13*	-2.0%
